High-throughput results as filed in PubChem BioAssay.
In the library only some 1.1% were active in any assay of this set; here they are far more common.
MOR-DOR inv ag: mu-delta opioid heterodimer inverse agonism; P35372+P41143; cell-based MOR-DOR heterodimer luminescence; inhibition, % at 9.3 µM; 0.21% of 340,000 active; in the data active means inhibition above about 22%, passing the limit was not always enough;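 further: 0% = cells with DMSO and 100% = wells without cells with DMSO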
HTR5A ag: counter-screen for OPRM1-OPRD1 agonists: human HTR5A agonism; HTR5A agonist assay, luminescence, cell-based; activation, % at 9.3 µM; 0.61% of 340,000 active; AID 504692; in the data active means activation mostly above about 9.5%, no sharp cut-off; inactive means mostly below about 7.6%;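 further: 0% = cells with vehicle only and 100% = reference agonist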
Target sequence (P47898 whole entry, looked up): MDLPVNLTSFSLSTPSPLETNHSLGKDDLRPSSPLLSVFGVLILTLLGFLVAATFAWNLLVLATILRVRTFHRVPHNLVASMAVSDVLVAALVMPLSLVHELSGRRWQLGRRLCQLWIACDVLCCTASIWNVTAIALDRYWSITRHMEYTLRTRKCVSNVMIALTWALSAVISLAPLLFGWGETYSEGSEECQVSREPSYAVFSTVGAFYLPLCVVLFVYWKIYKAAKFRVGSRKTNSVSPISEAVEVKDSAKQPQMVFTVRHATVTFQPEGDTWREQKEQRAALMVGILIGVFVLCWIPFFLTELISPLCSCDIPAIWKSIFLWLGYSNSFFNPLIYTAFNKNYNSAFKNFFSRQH
MOR-DOR ag-1: agonists of human mu-delta opioid receptor heterodimerization | cells, OPRM1-OPRD1 heterodimerization, luminescence | P35372+P41143 | AID 504326 | activation, % at 9.3 µM | 0.3% of 340,000 active;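 further: 0% = vehicle-treated cells and 100% = reference agonist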
HTR5A inv ctr: inverse agonist of human HTR5A in OPRM1-OPRD1 counter-screen; 0.083% of 340,000 active; HTR5A cell line, luminescence, inverse agonism; inhibition, % at 9.3 µM; P47898; in the data active means inhibition mostly above about 23%, no sharp cut-off; inactive means mostly below about 18%;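 further: 0% = cells with DMSO and 100% = no-cell wells with DMSO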
MOR-DOR ag-2: opioid heterodimer agonism, HTR5A counter-screen; shares compounds with HTR5A ag; U2OS counter-screen cells, complementation luminescence, 3 h; activation, % at 9.3 µM; 13% of 800 active; AID 504913
HTR5A ag conf: HTR5A (human) agonism, confirmation. shares compounds with HTR5A ag. HTR5A agonist cell assay, luminescence. activation, % at 9.3 µM. 17% of 800 active; in the data active means activation above about 17%;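 further: 0% = cells with vehicle only and 100% = full reference agonist response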
Active calls of the source: *; ! = repeats disagree. Unless noted, no stated cut-off is given here; in the data, active means activation above about 18%; inactive means the rest.

Screening O=C(N=C1SC2CS(=O)(=O)CC2N1c1ccccc1)c1cccc([N+](=O)[O-])c1 (stereo not given) returned MOR-DOR inv ag 13, HTR5A ag 4, MOR-DOR ag-1 -3 and HTR5A inv ctr -10.
Screening O=C(Nc1ccc2nc(SCc3ccc(Cl)cc3)sc2c1)c1ccccc1C(=O)N1CCOCC1 returned MOR-DOR inv ag -32, HTR5A ag 21*, MOR-DOR ag-1 7, HTR5A inv ctr -51, MOR-DOR ag-2 12 and HTR5A ag conf 6.
Screening CC1(C)Oc2ccc(C(=O)NNC(=O)Nc3ccccc3)cc2NC1=O returned MOR-DOR inv ag -8, HTR5A ag 7, MOR-DOR ag-1 1 and HTR5A inv ctr -9.
Screening O=C(Nc1ccc(F)c(F)c1)C1CCN(S(=O)(=O)c2cccc3nonc23)CC1 returned MOR-DOR inv ag -35, HTR5A ag 17*, MOR-DOR ag-1 6, HTR5A inv ctr -12, MOR-DOR ag-2 0 and HTR5A ag conf 0.
O=C(COC(=O)[C@@H]1CCCN1S(=O)(=O)c1ccccc1F)NCc1ccc2c(c1)OCO2 was read as MOR-DOR inv ag 12, HTR5A ag 17*, MOR-DOR ag-1 -3, HTR5A inv ctr -44, MOR-DOR ag-2 1 and HTR5A ag conf 5.
CC(C)(O)P(=O)(O)CCc1ccccc1 was read as MOR-DOR inv ag 3, HTR5A ag -1, MOR-DOR ag-1 -1 and HTR5A inv ctr -9.
Screening CCc1nnc(NC(=O)CCC(=O)N2CCN(c3cc(Cl)ccc3C)CC2)s1 returned MOR-DOR inv ag 2, HTR5A ag 0, MOR-DOR ag-1 0 and HTR5A inv ctr -17.
Screening CCCCC1(Br)C(=O)N(c2ccccc2)N(c2ccccc2)C1=O returned MOR-DOR inv ag 23, HTR5A ag 16*, MOR-DOR ag-1 -6, HTR5A inv ctr -42, MOR-DOR ag-2 1 and HTR5A ag conf 0.
Screening COc1ccc(OCc2n(CC(=O)OC3CC(C)CCC3C(C)C)c3ccccc3[n+]2C)cc1 (stereo not given) returned MOR-DOR inv ag -17, HTR5A ag 21*, MOR-DOR ag-1 3, HTR5A inv ctr -58, MOR-DOR ag-2 4 and HTR5A ag conf 7.
Screening CN1CCc2c(sc(NC(=O)C3COc4ccccc4O3)c2C(N)=O)C1 (stereo not given) returned MOR-DOR inv ag 11, HTR5A ag 17*, MOR-DOR ag-1 -2, HTR5A inv ctr -69, MOR-DOR ag-2 0 and HTR5A ag conf 52*.
`O=C(COc1cccc2ccccc12)Nc1ccc(Cl)cc1C(=O)O` gave MOR-DOR inv ag 9, HTR5A ag 45*, MOR-DOR ag-1 -2, HTR5A inv ctr -134, MOR-DOR ag-2 2 and HTR5A ag conf 46*.
COc1ccc(NC(=S)N/N=C2\CC(C)(C)Oc3ccc(OC)cc32)cc1 was read as MOR-DOR inv ag -7, HTR5A ag 19*, MOR-DOR ag-1 1, HTR5A inv ctr -67, MOR-DOR ag-2 8 and HTR5A ag conf 9.
Screening COc1ccc(N(CC(=O)NCCSc2ccccn2)S(=O)(=O)c2ccccc2)c(OC)c1 returned MOR-DOR inv ag -31, HTR5A ag 19*, MOR-DOR ag-1 4, HTR5A inv ctr -58, MOR-DOR ag-2 0 and HTR5A ag conf 21*.
Screening CCOC(=O)c1c(NC(=O)CSc2n[nH]c(N)n2)sc(CC)c1C returned MOR-DOR inv ag -19, HTR5A ag 17*, MOR-DOR ag-1 3, HTR5A inv ctr -24, MOR-DOR ag-2 9 and HTR5A ag conf 2.
`COCc1cc(C)nc(Sc2nc3c(c(=O)n(C)c(=O)n3C)n2C)c1C#N` gave MOR-DOR inv ag 4, HTR5A ag -1, MOR-DOR ag-1 -1 and HTR5A inv ctr 3.
For COC(=O)c1cc(-c2c[nH]c3ccccc23)n[nH]1 the results were MOR-DOR inv ag 7, HTR5A ag 30*, MOR-DOR ag-1 -2, HTR5A inv ctr -160, MOR-DOR ag-2 10 and HTR5A ag conf 0.
For Cn1c(CN2CCCCC2)nc2cc(NC(=O)c3ccc(Cl)cc3)ccc21 the results were MOR-DOR inv ag -9, HTR5A ag 39*, MOR-DOR ag-1 2, HTR5A inv ctr -146, MOR-DOR ag-2 2 and HTR5A ag conf 44*.
`C=CCN=C(NC#N)SCC(=O)NC(C)(C)C` gave MOR-DOR inv ag 7, HTR5A ag 17*, MOR-DOR ag-1 -2, HTR5A inv ctr -43, MOR-DOR ag-2 20* and HTR5A ag conf -3.
Screening Cc1ccc(NC(=O)CCCN2C(=O)NC(C)(C)C2=O)cc1 returned MOR-DOR inv ag 15, HTR5A ag 4, MOR-DOR ag-1 -4 and HTR5A inv ctr -2.
For O=C(O)c1ccc(CS(=O)(=O)c2ccc(Br)cc2)cc1 the results were MOR-DOR inv ag 8, HTR5A ag -3, MOR-DOR ag-1 -2 and HTR5A inv ctr 7.
For O=C(Cc1cccs1)NNC(=O)C12CC3CC(CC(C3)C1)C2 the results were MOR-DOR inv ag 9, HTR5A ag 6, MOR-DOR ag-1 -2 and HTR5A inv ctr -2.
`CCOc1ccc(CCNC(=O)CN2C(=O)COc3ccc(S(=O)(=O)N4CCOCC4)cc32)cc1` gave MOR-DOR inv ag 12, HTR5A ag -1, MOR-DOR ag-1 -2 and HTR5A inv ctr -21.
CCC(C)(C)c1ccc(OCCCC[n+]2cccc(C)c2C)c(C(C)(C)CC)c1 was read as MOR-DOR inv ag -56, HTR5A ag 21*, MOR-DOR ag-1 11, HTR5A inv ctr -44, MOR-DOR ag-2 -2 and HTR5A ag conf -2.
For O=C(CSc1nnc(CNc2ccc(F)cc2)n1Cc1ccco1)N1CCCC1 the results were MOR-DOR inv ag -7, HTR5A ag 0, MOR-DOR ag-1 1 and HTR5A inv ctr 6.
For Cc1cc(NC(=O)CSc2nc(-c3cccs3)nc3ccccc23)no1 the results were MOR-DOR inv ag -13, HTR5A ag 3, MOR-DOR ag-1 3 and HTR5A inv ctr -9.
For C/C(=N/NS(=O)(=O)c1ccc(C)cc1C)c1ccc2c(c1)OCO2 the results were MOR-DOR inv ag 21, HTR5A ag 20*, MOR-DOR ag-1 -4, HTR5A inv ctr -48, MOR-DOR ag-2 -1 and HTR5A ag conf -11.
For CC(C)(C)c1ccc(C(=O)N2CCCC2)s1 the results were MOR-DOR inv ag 18, HTR5A ag -5, MOR-DOR ag-1 -3 and HTR5A inv ctr 21.
For CC(C)(C)OC(=O)N1CCC(NC(=O)c2nc[nH]c2C(=O)NCC(=O)OCc2ccccc2)CC1 the results were MOR-DOR inv ag -1, HTR5A ag 10, MOR-DOR ag-1 0 and HTR5A inv ctr -28.
For Cc1cc(Cl)ccc1NS(=O)(=O)c1c(C)[nH]c(=O)[nH]c1=O the results were MOR-DOR inv ag 5, HTR5A ag 4, MOR-DOR ag-1 -1 and HTR5A inv ctr -15.
`CN(C)c1ccc(S(=O)(=O)c2ccc(Cl)cc2)cc1` gave MOR-DOR inv ag -29, HTR5A ag 16*, MOR-DOR ag-1 5, HTR5A inv ctr 24, MOR-DOR ag-2 2 and HTR5A ag conf 2.
